The source of these data is PubChem BioAssay.

Inconclusive results are not listed. Active and inactive are the calls of the source.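 The calls were made as follows, unless noted: active = percent response above a set limit, the screen-wide mean plus 3 SD (cut at about 130% in these data); inactive = the rest.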

A short description of assay [1]: rapamycin-like changes in RPL19A-GFP expression – cell-based, S. cerevisiae, multiplex flow cytometry, primary screen (AID 1862; in the data active = percent of DMSO control GFP below about 86%;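 also: lower values mimic rapamycin by blocking the RPL19A rise seen in DMSO cells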). To be noted: S. cerevisiae RPL19A-GFP strain, flow cytometry fluorescence, 3 h; at 10 µM; stronger effect = lower value. In general terms: A flow cytometer gives signals particle by particle.
Assay [2] in a line: TOR pathway GLN3 branch reporter MEP2-GFP changes – S. cerevisiae, multiplex flow cytometry, primary screen (AID 1867;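 active = GFP response, as percent of the DMSO control, above the screen-wide mean plus 3 SD, about 139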;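 also: median GFP channel fluorescence of barcode-gated MEP2-GFP cells measured by flow cytometry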). To be noted: S. cerevisiae MEP2-GFP strain, 3 h, at 10 µM, stronger effect = higher value, 100% means same as DMSO wells.
Assay [3] in a line: TOR pathway RTG branch CIT2 reporter changes – S. cerevisiae, GFP fusion, multiplex flow cytometry, primary screen (AID 1870).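 Also: barcoded CIT2-GFP strain pooled with four other GFP strains with rapamycin as positive control; median GFP fluorescence per well over plate mean of DMSO wells so 100% = DMSO.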 To be noted: S. cerevisiae CIT2-GFP expression, 3 h, at 10 µM, stronger effect = higher value.
The nature of assay [4]: TOR pathway LAP4-GFP level changes – S. cerevisiae, multiplex flow cytometry, primary screen (AID 1873;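 active = GFP signal, as percent of the solvent control, above the screen mean plus 3 SD, about 149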). The settings on record: S. cerevisiae LAP4-GFP expression, 3 h, at 10 µM, stronger effect = higher value.
Assay [5] can be described thus: yeast AGP1-GFP level changes, GLN3 branch – cell-based, multiplex flow cytometry, S. cerevisiae, primary screen (AID 1887;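 active = GFP signal above the screen-wide mean plus 3 SD, that is over about 124.5% of the solvent control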;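 also: AGP1-GFP fusion strain of S. cerevisiae within a five-strain barcoded multiplex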). To be noted: 3 h, at 10 µM, stronger effect = higher value.
The nature of assay [6]: reduced mouse 2C T cell binding to pMHC/ICAM-1 vesicles – MLPCN validation set, flow cytometry, LFA-1/ICAM-1 modulator project, pilot screen (AID 2523;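 active = response below a set limit, under 55% cells CD8-positive and vesicle-bound, and CD8 cells' 90th-percentile brightness under 279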;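 as to vesicle binding response: mean PE anti-B7-1 fluorescence of CD8+ cells relative to row control; 100% = QL9-loaded vesicles with DMSO vehicle in the same plate row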). To be noted: 2C mouse CD8+ T cells, at 7 µM, stronger effect = lower value; double positive events: measured here: CD8+/vesicle+ event percentage.
In assay [7] the target is Integrin beta-1 (Homo sapiens) + Integrin alpha-4 (Homo sapiens) (UniProt P13612+P05556). Put plainly: alpha4beta1 integrin LIBS antibody binding reduction – U937 cells, HUTS-21 mAb, flow cytometry, validation set, VLA-4 allosteric modulator project, pilot screen (AID 2674;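 active = inhibition above 50%, about 3 SD of the validation set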;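 also: antibody binding induced by the VLA-4 ligand LDV present at three times its Kd; 0% = LDV ligand with antibody and no compound and 100% = antibody without LDV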). To be noted: HUTS-21 LIBS mAb binding, at 6.7 µM, stronger effect = higher value, binding induced by LDV ligand.

Assay [8] in a line: calorie-restriction mimetic ROS inhibitors, yeast – validation compound set, pilot screen (AID 2706;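 active = superoxide response below 65% of plate, a cut near 3 SD across the whole screen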;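 also: yeast exposed to compound for one week at 30 degrees C before staining; 100% = mean of all compound wells on the same plate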). To be noted: S. cerevisiae aging, superoxide DHE fluorescence; at 10 µM, stronger effect = lower value.
Assay [9] has as its target Beta-adrenergic receptor kinase 1 (Homo sapiens) (UniProt P25098). The experiment in a line: GRK2 binders displacing RNA aptamer, biochemical, validation, human GRK2, bead flow cytometry (AID 488806;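 active = aptamer binding inhibition above 30%, about 3 SD of noise from non-fluorescent compounds; inactive = inhibition at or below 30%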). To be noted: bead-bound GRK2, FAM-aptamer displacement, at 10 µM, stronger effect = higher value.
The target of assay [10] is AP-2 complex subunit beta (Homo sapiens) (UniProt P63010). The experiment in a line: beta-arrestin/AP2 interaction blockers – biochemical, validation set, GST-AP2 beads, flow cytometry, pilot screen (AID 504541;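 active = inhibition above 54%, about 3 SD of non-fluorescent compounds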;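 also: AP2 carries R879A mutation and is captured from E. coli lysate; bead-bound FITC arrestin peptide fluorescence measuring arrestin peptide binding to AP2; 0% = DMSO wells and 100% = excess unlabeled arrestin peptide control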). To be noted: FITC arrestin peptide, at 10 µM, stronger effect = higher value, AP2 beta2 appendage fragment, R879A mutant.
Assay [11] in a line: cytosolic pH regulators acting via V-ATPase – S. cerevisiae, pHLuorin, HTS validation (AID 504600; in the data active = response above about 15%;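 also: plate controls were DMSO for no effect and reference compound for full effect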). To be noted: V-ATPase proton transport, at 10 µM, stronger effect = higher value.
The test system of assay [12] is anti-desmoglein-3 scFv antibody binding to human DSG3. Put plainly: blockers of pathogenic pemphigus antibody–desmoglein-3 binding – biochemical, validation compound set, bead-based, flow cytometry, pilot screen (AID 588368;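 active = binding below the plate cutoff, the plate median minus 3 SD, with a reading above zero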;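 also: signal is the median channel fluorescence of bead-bound GFP antibody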). The settings on record: Protein G beads, DSG3-Fc, scFv-GFP binding, at 10 µM, stronger effect = lower value.
Assay [13] in a line: Nile Red efflux blockade in pump-expressing yeast – validation compound set, multiplex, phenotypic, pilot screen (AID 588506;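 active = efflux inhibition above 0.42, the validation set average plus 4 SD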;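 also: Nile Red retained in cells so higher fluorescence means more efflux inhibition; 0 = negative control wells and 1 = enniatin B 25 µM full block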). The settings on record: S. cerevisiae pump-expressing triplex, Nile Red efflux flow cytometry; at 10 µM; stronger effect = higher value; the pumps come from Candida albicans.
Assay [14] deals with ATP-binding cassette sub-family B member 6 (Homo sapiens) (UniProt Q9NP58). Put plainly: blockers of ABCB6-driven porphyrin uptake – K562-ABCB6 cells, flow cytometry, validation set, pilot screen (AID 588550;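 active = inhibition above the screen-wide mean plus 3 SD, about 51%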;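 also: 0% = DMSO wells and 100% = benzethonium chloride 70 µM positive control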). To be noted: K562-ABCB6 porphyrin accumulation, 1 h, at 10 µM, stronger effect = higher value.
The nature of assay [15]: AML differentiation inducers, ER-HoxA9 marrow cells – cell-based, GFP/MAC1 double positive, flow cytometry, validation set, primary screen (AID 588685;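 active = differentiation response of at least 50%, scaled between solvent and reference control, from cells with both markers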;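 also: compound exposure lasts four days before antibody staining and flow analysis; 0% = DMSO wells and 100% = 5 µM fulvestrant positive control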). The settings on record: stronger effect = higher value, normalized: vehicle 0, fulvestrant 100.
The target of assay [16] is Beta-2 adrenergic receptor (Homo sapiens) (UniProt P07550). Put plainly: agonist-induced loss of surface beta2AR – cell-based, FAP fluorogen, flow cytometry, validation set, pilot screen (AID 504459;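 active = percent response above 42, roughly 3 SD of non-fluorescent test compounds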;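 also: agonist-driven loss of surface beta2AR via internalization measured by FAP dye flow cytometry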). To be noted: Am2.2-beta2AR cells, at 10 µM, stronger effect = higher value.
Sequence of Beta-2 adrenergic receptor (Homo sapiens) (P07550 whole entry, looked up): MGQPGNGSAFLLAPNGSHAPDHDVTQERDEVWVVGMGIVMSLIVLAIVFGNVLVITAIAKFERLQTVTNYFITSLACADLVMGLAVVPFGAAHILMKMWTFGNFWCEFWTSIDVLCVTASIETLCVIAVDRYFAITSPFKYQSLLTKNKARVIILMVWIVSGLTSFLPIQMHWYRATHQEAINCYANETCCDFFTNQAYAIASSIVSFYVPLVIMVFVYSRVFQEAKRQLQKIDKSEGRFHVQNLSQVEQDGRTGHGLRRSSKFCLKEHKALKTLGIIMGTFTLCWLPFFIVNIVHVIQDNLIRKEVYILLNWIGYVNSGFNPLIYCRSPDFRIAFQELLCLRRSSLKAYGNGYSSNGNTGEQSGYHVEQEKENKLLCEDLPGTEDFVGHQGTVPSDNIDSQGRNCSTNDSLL

Sequence of Beta-adrenergic receptor kinase 1 (Homo sapiens) (P25098 whole entry, looked up): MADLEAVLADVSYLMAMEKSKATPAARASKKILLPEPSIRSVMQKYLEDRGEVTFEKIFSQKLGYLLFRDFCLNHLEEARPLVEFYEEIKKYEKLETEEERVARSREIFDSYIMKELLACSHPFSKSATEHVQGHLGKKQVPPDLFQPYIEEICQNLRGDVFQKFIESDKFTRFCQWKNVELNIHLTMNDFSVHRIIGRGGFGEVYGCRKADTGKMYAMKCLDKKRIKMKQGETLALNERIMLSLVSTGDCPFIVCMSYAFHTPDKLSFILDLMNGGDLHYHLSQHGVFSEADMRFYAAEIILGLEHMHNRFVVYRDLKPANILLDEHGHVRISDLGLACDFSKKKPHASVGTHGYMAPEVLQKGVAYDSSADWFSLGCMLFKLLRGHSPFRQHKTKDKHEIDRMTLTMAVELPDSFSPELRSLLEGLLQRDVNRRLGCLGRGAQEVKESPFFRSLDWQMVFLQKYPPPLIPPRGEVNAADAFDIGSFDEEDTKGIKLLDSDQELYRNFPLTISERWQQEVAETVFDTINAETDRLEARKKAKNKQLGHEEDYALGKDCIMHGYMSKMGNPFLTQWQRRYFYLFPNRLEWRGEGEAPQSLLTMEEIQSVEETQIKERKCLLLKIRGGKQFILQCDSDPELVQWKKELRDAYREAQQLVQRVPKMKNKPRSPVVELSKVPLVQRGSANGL
Sequence of ATP-binding cassette sub-family B member 6 (Homo sapiens) (Q9NP58 whole entry, looked up): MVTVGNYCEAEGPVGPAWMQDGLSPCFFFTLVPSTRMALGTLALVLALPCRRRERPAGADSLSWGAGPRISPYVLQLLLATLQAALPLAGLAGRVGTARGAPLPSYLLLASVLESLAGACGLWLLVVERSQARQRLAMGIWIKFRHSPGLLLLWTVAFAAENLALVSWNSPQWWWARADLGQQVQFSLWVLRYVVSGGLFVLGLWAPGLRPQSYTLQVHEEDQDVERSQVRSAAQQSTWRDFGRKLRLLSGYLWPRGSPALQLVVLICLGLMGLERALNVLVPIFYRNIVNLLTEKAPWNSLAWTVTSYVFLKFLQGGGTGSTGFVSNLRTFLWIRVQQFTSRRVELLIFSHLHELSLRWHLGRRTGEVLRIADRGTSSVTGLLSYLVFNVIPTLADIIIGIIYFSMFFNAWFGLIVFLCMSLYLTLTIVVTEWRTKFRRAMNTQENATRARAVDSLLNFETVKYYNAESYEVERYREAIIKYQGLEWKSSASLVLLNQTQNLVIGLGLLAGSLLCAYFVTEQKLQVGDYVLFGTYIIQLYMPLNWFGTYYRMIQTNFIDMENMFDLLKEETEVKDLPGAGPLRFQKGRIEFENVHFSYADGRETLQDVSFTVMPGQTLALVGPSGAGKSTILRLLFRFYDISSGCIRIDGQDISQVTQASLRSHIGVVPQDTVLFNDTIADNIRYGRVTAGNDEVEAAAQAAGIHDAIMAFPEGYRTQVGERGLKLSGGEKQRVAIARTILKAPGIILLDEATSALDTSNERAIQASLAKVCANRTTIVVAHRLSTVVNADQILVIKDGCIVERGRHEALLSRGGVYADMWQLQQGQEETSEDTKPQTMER
Sequence of Integrin beta-1 (Homo sapiens) + Integrin alpha-4 (Homo sapiens) (P05556 whole entry, looked up): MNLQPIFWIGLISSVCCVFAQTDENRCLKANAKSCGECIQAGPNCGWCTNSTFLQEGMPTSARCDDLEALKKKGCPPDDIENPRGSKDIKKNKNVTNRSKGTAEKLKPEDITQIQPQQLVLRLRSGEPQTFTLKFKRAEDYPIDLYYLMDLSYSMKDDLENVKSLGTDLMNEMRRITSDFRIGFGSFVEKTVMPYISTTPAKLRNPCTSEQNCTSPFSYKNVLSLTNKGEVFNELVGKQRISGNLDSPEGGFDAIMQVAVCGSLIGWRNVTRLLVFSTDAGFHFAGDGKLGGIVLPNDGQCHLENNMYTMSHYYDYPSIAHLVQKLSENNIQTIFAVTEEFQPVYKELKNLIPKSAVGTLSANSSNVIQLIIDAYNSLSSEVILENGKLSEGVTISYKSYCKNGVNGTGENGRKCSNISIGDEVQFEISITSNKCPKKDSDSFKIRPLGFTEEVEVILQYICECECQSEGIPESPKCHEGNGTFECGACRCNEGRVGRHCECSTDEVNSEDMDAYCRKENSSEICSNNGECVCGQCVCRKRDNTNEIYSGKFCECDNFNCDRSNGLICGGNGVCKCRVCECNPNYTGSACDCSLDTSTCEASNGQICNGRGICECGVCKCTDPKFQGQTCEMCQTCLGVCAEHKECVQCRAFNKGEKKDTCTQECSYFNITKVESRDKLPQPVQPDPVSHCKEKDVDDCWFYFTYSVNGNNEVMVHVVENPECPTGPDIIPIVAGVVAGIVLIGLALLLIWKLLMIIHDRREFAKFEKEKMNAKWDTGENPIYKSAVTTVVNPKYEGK
Sequence of Integrin beta-1 (Homo sapiens) + Integrin alpha-4 (Homo sapiens) (P13612 whole entry, looked up): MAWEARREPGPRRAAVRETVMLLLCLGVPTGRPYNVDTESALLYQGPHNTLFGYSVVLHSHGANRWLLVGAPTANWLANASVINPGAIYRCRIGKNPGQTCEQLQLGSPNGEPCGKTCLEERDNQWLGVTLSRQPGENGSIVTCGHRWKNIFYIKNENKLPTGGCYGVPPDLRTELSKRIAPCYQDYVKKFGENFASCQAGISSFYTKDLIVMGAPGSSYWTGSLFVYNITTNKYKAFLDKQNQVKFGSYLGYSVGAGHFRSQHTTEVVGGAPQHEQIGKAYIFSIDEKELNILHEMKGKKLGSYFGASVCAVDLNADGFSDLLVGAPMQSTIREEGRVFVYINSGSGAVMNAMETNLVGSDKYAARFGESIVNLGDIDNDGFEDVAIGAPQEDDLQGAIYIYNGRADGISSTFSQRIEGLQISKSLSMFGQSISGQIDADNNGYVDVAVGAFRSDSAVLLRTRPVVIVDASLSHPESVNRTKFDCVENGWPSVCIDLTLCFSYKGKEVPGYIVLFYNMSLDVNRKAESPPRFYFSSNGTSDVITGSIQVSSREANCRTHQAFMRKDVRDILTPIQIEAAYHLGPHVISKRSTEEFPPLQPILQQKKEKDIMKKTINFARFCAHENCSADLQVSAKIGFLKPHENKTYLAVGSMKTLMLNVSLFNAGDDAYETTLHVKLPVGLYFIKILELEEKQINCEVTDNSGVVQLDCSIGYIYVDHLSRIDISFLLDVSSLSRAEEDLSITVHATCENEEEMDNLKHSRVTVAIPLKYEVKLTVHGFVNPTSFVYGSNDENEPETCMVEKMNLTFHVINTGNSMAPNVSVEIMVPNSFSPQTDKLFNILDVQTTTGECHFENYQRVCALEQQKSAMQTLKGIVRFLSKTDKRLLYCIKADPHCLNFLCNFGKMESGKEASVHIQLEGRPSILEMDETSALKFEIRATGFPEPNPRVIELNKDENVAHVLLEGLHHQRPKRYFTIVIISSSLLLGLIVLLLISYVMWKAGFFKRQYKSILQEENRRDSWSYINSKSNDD
Sequence of AP-2 complex subunit beta (Homo sapiens) (P63010 whole entry, looked up, the tested form may be a part, one chain of several): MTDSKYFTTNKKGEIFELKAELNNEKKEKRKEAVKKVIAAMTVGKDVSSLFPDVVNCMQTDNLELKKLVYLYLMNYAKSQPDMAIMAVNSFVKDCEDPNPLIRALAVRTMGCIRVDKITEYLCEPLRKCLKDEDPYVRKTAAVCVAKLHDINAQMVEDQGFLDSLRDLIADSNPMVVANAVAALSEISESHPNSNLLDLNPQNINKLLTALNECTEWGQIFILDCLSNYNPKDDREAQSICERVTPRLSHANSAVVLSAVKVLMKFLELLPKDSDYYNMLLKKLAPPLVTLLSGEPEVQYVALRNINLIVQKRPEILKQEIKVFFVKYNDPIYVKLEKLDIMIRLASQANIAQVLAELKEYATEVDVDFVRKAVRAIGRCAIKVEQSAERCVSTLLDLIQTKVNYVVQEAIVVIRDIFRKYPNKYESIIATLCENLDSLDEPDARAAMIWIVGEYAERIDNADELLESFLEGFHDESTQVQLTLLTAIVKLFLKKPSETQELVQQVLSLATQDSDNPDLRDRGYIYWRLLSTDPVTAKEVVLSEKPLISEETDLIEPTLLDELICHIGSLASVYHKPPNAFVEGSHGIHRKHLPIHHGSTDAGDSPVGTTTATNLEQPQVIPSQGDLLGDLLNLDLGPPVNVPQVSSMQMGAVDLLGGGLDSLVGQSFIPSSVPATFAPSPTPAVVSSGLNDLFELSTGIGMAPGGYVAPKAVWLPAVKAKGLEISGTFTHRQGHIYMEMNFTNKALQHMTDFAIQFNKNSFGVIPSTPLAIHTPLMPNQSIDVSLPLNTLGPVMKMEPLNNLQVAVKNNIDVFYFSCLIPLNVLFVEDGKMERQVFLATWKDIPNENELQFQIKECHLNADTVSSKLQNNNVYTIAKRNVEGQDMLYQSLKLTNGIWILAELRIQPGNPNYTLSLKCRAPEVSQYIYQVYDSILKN

For orientation: inhibition means the relative decrease from the control value, in per cent. For the compound `CC(=O)OCC(=O)[C@@]12OC(C)(C)O[C@@H]1C[C@H]1[C@@H]3C[C@H](F)C4=CC(=O)C=C[C@]4(C)[C@@]3(F)[C@@H](O)C[C@@]12C`, the percent of DMSO control GFP in assay [1] is 104% (inactive). Also, the values for the GFP response vs DMSO in [2] and in assay [4] were 107% (inactive) and 100% (inactive), respectively. The percent response of DMSO control in assay [3] was 106% (inactive). Further, the GFP response, % of DMSO in [5] was 105% (inactive). In addition, the double positive events in assay [6] turned out to be 64.6%. Also, in assay [6], the vesicle binding response was 212% (inactive). In addition, the results for the inhibition in [7], in [10] and in assay [14] were 3.49% (inactive), 2.71% (inactive) and 8% (inactive), respectively. Also, in assay [8], the superoxide response (% of plate) is 94.7% (inactive). For the same compound, the aptamer binding inhibition in assay [9] was 0% (inactive). Besides, the response in assay [11] is 1.38% (inactive). The binding (% of control) in assay [12] is 91.8% (inactive). The efflux inhibition (fraction of control) in assay [13] was 0.03 (inactive). Also, the differentiation response in assay [15] was 19.2% (inactive).
As to `CC(C)Cc1cc(C(=O)N2CCC(N3CCC(C(=O)N4CCCC4)CC3)CC2)n[nH]1`, the percent of DMSO control GFP in assay [1] was 100% (inactive). The GFP response vs DMSO in assay [2] is 89.7% (inactive); in assay [4], 96.4% (inactive). For the same compound, the percent response of DMSO control in [3] was 109% (inactive). Besides, the GFP response, % of DMSO in [5] is 102% (inactive). In [6], the double positive events is 47.5%. Besides, the vesicle binding response in [6] was 191% (inactive). For the same compound, the inhibition in assay [7] was -2.11% (inactive); in assay [10] it was 3.03% (inactive); in assay [14], 3% (inactive). Besides, the superoxide response (% of plate) in [8] was 102% (inactive). Further, in [9], the aptamer binding inhibition was -3% (inactive). Further, the response in [11] was 1.07% (inactive). Also, in assay [12], the binding (% of control) was 107% (inactive). Besides, the efflux inhibition (fraction of control) in assay [13] is -0.16 (inactive). Also, the differentiation response in assay [15] is -27.6% (inactive).
As to `C[C@]12CC[C@@H]3c4cc(O)c(O)cc4CC[C@H]3[C@@H]1CC[C@@H]2O`, the percent of DMSO control GFP in assay [1] was 98.8% (inactive). Further, the GFP response vs DMSO was 98.3% (inactive) in [2] and 81.5% (inactive) in [4]. In addition, the percent response of DMSO control in [3] is 95.4% (inactive). The GFP response, % of DMSO in assay [5] is 90% (inactive). Moreover, in [6], the double positive events was found to be 65.9%. Further, the vesicle binding response in [6] is 236% (inactive). In addition, the inhibition in [7] was 16.1% (inactive); in [10], 2.25% (inactive); in [14] it was 5% (inactive). In addition, the aptamer binding inhibition in assay [9] is 3% (inactive). Besides, the figures for the response in assay [16] and in [11] were 0.11% (inactive) and -0.25% (inactive), respectively. For the same compound, in assay [12], the binding (% of control) is 96.1% (inactive). Also, the efflux inhibition (fraction of control) in assay [13] is 0.49 (active). Moreover, the differentiation response in assay [15] was 8.06% (inactive).
Regarding `Cn1cnc2c1c(=O)n(CC(O)CO)c(=O)n2C` (stereo not given), the percent of DMSO control GFP in [1] is 102% (inactive). The GFP response vs DMSO was 96.2% (inactive) in [2] and 98.6% (inactive) in [4]. The percent response of DMSO control in assay [3] was 98.9% (inactive). The GFP response, % of DMSO in assay [5] is 96.7% (inactive). The same compound came in with a double positive events in assay [6] of 62.7%. Besides, in [6], the vesicle binding response was 59.9% (inactive). Also, the results for the inhibition in [7], in assay [10] and in assay [14] were 11% (inactive), -6.49% (inactive) and 9% (inactive), respectively. The aptamer binding inhibition in assay [9] was -1% (inactive). Further, the response in [16] was -2.93% (inactive); in assay [11], -0.43% (inactive). In assay [12], the binding (% of control) is 102% (inactive). Further, the efflux inhibition (fraction of control) in assay [13] was -0.04 (inactive). In assay [15], the differentiation response was 43.2% (inactive).
In the case of `CCC1(c2ccccc2)C(=O)NCNC1=O`, the percent of DMSO control GFP in assay [1] is 102% (inactive). Moreover, the GFP response vs DMSO in [2] is 94.1% (inactive); in assay [4] it was 87.4% (inactive). Also, in assay [3], the percent response of DMSO control was 95.4% (inactive). In addition, in assay [5], the GFP response, % of DMSO was 92.6% (inactive). Besides, the double positive events in assay [6] came to 61.9%. Further, in assay [6], the vesicle binding response is 285% (inactive). Moreover, the inhibition in assay [7] is 5.77% (inactive); in assay [10], 13.7% (inactive); in [14] it was -12% (inactive). Moreover, in assay [9], the aptamer binding inhibition was 2% (inactive). Further, the figures for the response in [16] and in assay [11] were 7.83% (inactive) and 1.33% (inactive), respectively. Moreover, in assay [12], the binding (% of control) is 101% (inactive). In addition, in [13], the efflux inhibition (fraction of control) was 0.77 (active). Moreover, the differentiation response in assay [15] was 13.9% (inactive).
